Test systems include SR leukemia; RPMI-8226 leukemia; OVCAR-8 ovarian; OVCAR-5 ovarian; OVCAR-4 ovarian; SK-OV-3 ovarian; OVCAR-3 ovarian; HS 578T breast; NCI/ADR-RES ovarian; T-47D breast; BT-549 breast; MDA-MB-435 melanoma; SW-620 colon; MCF7 breast; HCT-116 colon; HCC-2998 colon; KM12 colon; IGROV1 ovarian.
Common to all, as to assay: NCI-60 one-dose screen, 48 h (100 = growth as untreated, 0 = no growth, -100 = all killed)
Common to all, as to conditions: 10 µM

This is part of a sample that, as a whole, favours compounds with a hit. Of some 83,000 tested, about 20% had one in any assay.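 Assay: single dose, 48 h. Readout: percent growth (0 = no net growth; negative = cell death). Active: <10.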 Unmarked numbers belong to inactive results. Active and inactive are the calls of the source.

With `CCOC(=O)c1ccc(N(C=O)CCC(=O)CCl)cc1`, the growth is 5.14% (active) with SR leukemia; -20.4% (active) with RPMI-8226 leukemia; 3.69% (active) in the assay on OVCAR-8 ovarian; 4.98% (active) in the assay on OVCAR-5 ovarian; 18.8% in the assay with OVCAR-4 ovarian; 30.7% with SK-OV-3 ovarian. Also, the growth was -5.41% (active) in the assay on OVCAR-3 ovarian; 33.2% in the assay on HS 578T breast; 21.4% with NCI/ADR-RES ovarian; -4.12% (active) with T-47D breast; -63.2% (active) with BT-549 breast; -23.9% (active) in the assay on MDA-MB-435 melanoma. Moreover, the growth with SW-620 colon is 7.93% (active); in the assay on MCF7 breast it was -8.44% (active); with HCT-116 colon, 1.64% (active); in the assay on HCC-2998 colon, 14.2%; with KM12 colon, 4.98% (active).

Consider `CC1(C)CCc2cc(-c3ccn(S(=O)(=O)c4ccc(Cl)cc4)n3)ccc2O1`, for which the growth was 45.5% in the assay on SR leukemia; 52.1% with RPMI-8226 leukemia; 86.6% in the assay with OVCAR-8 ovarian; 101% in the assay on OVCAR-5 ovarian; 91.3% in the assay on SK-OV-3 ovarian; 84% in the assay on OVCAR-3 ovarian. Also, the growth is 99.5% in the assay on HS 578T breast; 69.3% in the assay on NCI/ADR-RES ovarian; 54.1% with T-47D breast; 88.8% with BT-549 breast; 85.8% in the assay on MDA-MB-435 melanoma; 87.7% with SW-620 colon. Further, the growth with MCF7 breast is 71.3%; with HCT-116 colon it was 61.1%; in the assay on HCC-2998 colon, 94.3%; in the assay with KM12 colon, 77%.

`CC(C)C[C@H](NC(=O)Cn1ccc2ccccc2c1=O)B(O)O`: the growth in the assay on SR leukemia was 9.81% (active); in the assay with RPMI-8226 leukemia, 11.9%; with OVCAR-8 ovarian, 88.2%; in the assay with OVCAR-4 ovarian, 93.3%; in the assay on SK-OV-3 ovarian, 96.7%; in the assay with IGROV1 ovarian it was 107%. The growth is 42.3% in the assay on OVCAR-3 ovarian; 90% in the assay with HS 578T breast; 103% with NCI/ADR-RES ovarian; 39.6% in the assay with T-47D breast; 58.4% in the assay with BT-549 breast; 3.38% (active) in the assay with MDA-MB-435 melanoma. For the same compound, the growth with SW-620 colon was 42.8%; with MCF7 breast, 31.4%; in the assay on HCT-116 colon, 32.3%; with HCC-2998 colon it was 72.2%; in the assay with KM12 colon it was 93.4%.

Regarding `O=C(Nc1ccc(Oc2ccc(Nc3nc4ccccc4s3)cc2)cc1)Nc1ccc(Cl)c(Cl)c1`, the growth with SR leukemia is 8.33% (active); with RPMI-8226 leukemia, 22.2%; in the assay on OVCAR-8 ovarian, 32.6%; with OVCAR-5 ovarian, 70.5%; with OVCAR-4 ovarian, 24.9%; in the assay with SK-OV-3 ovarian it was 69%. Also, the growth with OVCAR-3 ovarian is 22.8%; in the assay on NCI/ADR-RES ovarian, 25.3%; in the assay with T-47D breast, 13.9%; in the assay on BT-549 breast, 59.5%; in the assay with MDA-MB-435 melanoma it was 25.4%; in the assay on SW-620 colon it was 33.6%. Further, the growth in the assay on MCF7 breast was 29.3%; in the assay on HCT-116 colon it was 16.8%; in the assay with HCC-2998 colon, 29.4%; in the assay on KM12 colon, 20.7%.

Regarding `CCc1ccc(-c2nnc(COc3ccc(-c4nc5ccc(C)cc5[nH]4)cc3OC)o2)cc1`, the growth is -31.5% (active) in the assay on SR leukemia; -6.63% (active) with RPMI-8226 leukemia; 39.9% in the assay with OVCAR-8 ovarian; -59.8% (active) in the assay on OVCAR-4 ovarian; 33.9% in the assay with SK-OV-3 ovarian; 64.4% with IGROV1 ovarian. The growth with OVCAR-3 ovarian is 41.7%; in the assay on HS 578T breast, 28.2%; in the assay on NCI/ADR-RES ovarian, 42.1%; in the assay on T-47D breast it was 15%; in the assay on BT-549 breast, 38.8%; in the assay on MDA-MB-435 melanoma, 36.8%. Further, the growth in the assay on SW-620 colon was 86.7%; in the assay with MCF7 breast it was 30.6%; in the assay on HCT-116 colon it was 37.1%; in the assay on HCC-2998 colon, 97.9%; with KM12 colon, 50.9%.

`COc1nc2c(c(=O)[nH]1)C(c1ccc(Oc3ccnc4cc(Cl)ccc34)c(OC)c1)C=C(c1cc(OC)c(OC)c(OC)c1)N2` (centres undefined): the growth in the assay on SR leukemia was 74.1%; with RPMI-8226 leukemia, 94.5%; with OVCAR-8 ovarian, 97.4%; with OVCAR-5 ovarian, 92.6%; in the assay with OVCAR-4 ovarian, 106%; in the assay with SK-OV-3 ovarian, 99.5%. The growth in the assay on OVCAR-3 ovarian is 108%; in the assay on HS 578T breast, 98.3%; in the assay with NCI/ADR-RES ovarian, 101%; in the assay with T-47D breast it was 89.8%; in the assay on BT-549 breast, 91.7%; in the assay with MDA-MB-435 melanoma, 111%. In addition, the growth was 102% in the assay with SW-620 colon; 102% in the assay with MCF7 breast; 94% with HCT-116 colon; 97.6% in the assay on HCC-2998 colon; 104% with KM12 colon.

Take `CCC1(C)OC(=O)NC1=O` (centres undefined): the growth in the assay with SR leukemia is 115%; in the assay with RPMI-8226 leukemia, 96.6%; in the assay on OVCAR-8 ovarian, 105%; in the assay on OVCAR-5 ovarian, 97.1%; in the assay with OVCAR-4 ovarian, 112%; in the assay on SK-OV-3 ovarian, 84%. Moreover, the growth was 112% in the assay with OVCAR-3 ovarian; 109% in the assay with HS 578T breast; 95.9% in the assay on NCI/ADR-RES ovarian; 93.8% with T-47D breast; 93.3% in the assay on BT-549 breast; 112% with MDA-MB-435 melanoma. The growth is 110% with SW-620 colon; 97.7% with MCF7 breast; 87.7% in the assay on HCT-116 colon; 99% in the assay on HCC-2998 colon; 107% in the assay with KM12 colon.

For `COc1ccc(C(=O)n2nc(CC(=O)NCc3ccccc3)nc2N)cc1`, the growth with SR leukemia was 93.6%; in the assay with RPMI-8226 leukemia, 117%; with OVCAR-8 ovarian it was 115%; in the assay with OVCAR-4 ovarian, 105%; with SK-OV-3 ovarian it was 107%; with IGROV1 ovarian, 93.7%. The growth in the assay on OVCAR-3 ovarian was 118%; in the assay on HS 578T breast, 103%; with NCI/ADR-RES ovarian, 112%; in the assay with T-47D breast, 105%; in the assay on BT-549 breast, 102%; in the assay on MDA-MB-435 melanoma it was 109%. For the same compound, the growth was 105% in the assay on SW-620 colon; 99.1% with MCF7 breast; 99.5% in the assay with HCT-116 colon; 104% in the assay on HCC-2998 colon; 116% in the assay with KM12 colon.

The record behind these values is PubChem BioAssay (NCI).
